Source: PubChem (National Center for Advancing Translational Sciences (NCATS))
This is a sample that favours compounds with a hit; in the whole collection about 11% have one here.
VDR inh = inhibitors of human vitamin D receptor | P11473 | VDR-SRC2-3 peptide fluorescence polarization, 2 h | Potency, µM, actives largely listed as inhibitors | 0.93% of 400,000 active | AID 504847
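Fluorescence polarization assay measuring small-molecule disruption of VDR binding to the coregulator peptide SRC2-3. Compounds were pin-transferred (23 nl) into the reagent mix and incubated 2 h at room temperature before reading.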
G9a block = G9a (human) methyltransferase inhibition. 8.8% of 350,000 active. G9a H3K9 monomethylation, AlphaScreen, 2 h. Potency, µM (titrated, usually from 102 µM), most hits filed as inhibitors. Q96KQ7; also: nearly all actives have a fitted effect of over 75% in size
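Signal arises when biotinylated H3K9 peptide, once monomethylated, bridges streptavidin donor and antibody-captured acceptor beads. Enzyme at 20 nM was preincubated 15 min with test compounds; peptide 500 nM and SAM 20 uM then reacted for 2 h.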
BAZ2B inh = BAZ2B (human) inhibition. AlphaScreen BAZ2B-H3K14Ac peptide displacement. Potency, µM (highest dose often 114 µM), hits mostly inhibitors. 4.4% of 360,000 active. Q9UIF8; also: nearly all actives have a fitted effect of over 60% in size
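In this displacement format the biotinylated H3(5-23) peptide acetylated at Lys14 serves as ligand at 50 nM, with BAZ2B at 50 nM in PBS pH 7.4 containing 0.01% Tween-20. Donor and acceptor beads are 10 ug/mL final.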
HP1b chromo inh = HP1-beta chromodomain-methylated histone interaction inhibition. P83916. Potency, µM (top dose mostly 114 µM), usual class: inhibitors. AlphaScreen HP1-beta / biotin-H3K9me3 peptide binding. 0.56% of 390,000 active. AID 540317; also: nearly all actives have a fitted effect of over 70% in size
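AlphaScreen: HP1-beta (50 nM) preformed 30 min with biotin-H3(1-18)K9me3 peptide (50 nM) in PBS pH 7.4, 0.01% Tween-20. Compound added for 30 min at RT, then streptavidin donor/nickel chelate acceptor beads (10 ug/mL) for 30 min.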
PLK1 PBD block = PLK1 (human) polo-box domain binding inhibition; P53350; Plk1 PBD binding of FITC phosphopeptide, fluorescence polarization; Potency, µM, hits mostly inhibitors; 2.8% of 360,000 active; AID 720504; also: series mostly up to about 57 µM; nearly all actives have a fitted effect of over 65% in size
JMJD2A Tudor = blocks the human JMJD2A Tudor domain; AID 504339; Potency, µM (titrated, usually from 114 µM), hits mostly inhibitors; O75164; AlphaScreen JMJD2A-Tudor / H3K4me3 peptide binding; 4.4% of 390,000 active; also: nearly all actives have a fitted effect of over 50% in size
Of the large screens only hits and unclear results are named; the others gave an inactive call; ! = not active in a repeat. Calls follow the shape of the dose curve; as a rule, active = well fitted curve in the direction sought with a large enough effect; inconclusive = small, poorly fitted or top-dose-only effect, or another doubt; inactive = no such curve, though single readings can be large; an effect the other way counts as inactive or inconclusive.

Cc1ccc(C)c(NC(=O)C2CCCN(S(=O)(=O)c3ccc4[nH]c(=O)ccc4c3)C2)c1 (stereo not drawn)	none
COc1ccc(OCC(O)Cn2c(=N)n(CCN3CCCCC3)c3ccccc32)cc1 (stereo not drawn)	G9a block inconclusive, HP1b chromo inh inconclusive, PLK1 PBD block 2.7µM, JMJD2A Tudor inconclusive
COc1ccc(OC)c(C(=O)NC2CC(C)(C)Cc3c2cnn3-c2ccccc2)c1 (stereo not drawn)	BAZ2B inh 71µM
O=C(Cn1ncc2c1-c1ccccc1OC2)N1CCc2ccccc21	none
NS(=O)(=O)c1ccc(NC(=S)N2CCC(Cc3ccccc3)CC2)cc1	VDR inh inconclusive, G9a block 14µM, BAZ2B inh inconclusive, HP1b chromo inh inconclusive, PLK1 PBD block 13µM, JMJD2A Tudor inconclusive
CSc1ccc2c(c1)C(N1CCN(C)CC1)Cc1ccccc1S2 (stereo not drawn)	VDR inh 50µM!, G9a block 18µM!, BAZ2B inh inconclusive, JMJD2A Tudor 63µM
O=S(=O)(CCNCCc1ccccc1)NCc1ccccc1	none (no result: G9a block, BAZ2B inh)
COc1ccc(C(=O)NCCSc2ccccc2)cc1OC	VDR inh 35µM, PLK1 PBD block 3.4µM, JMJD2A Tudor 11µM
C[c-]1[c-](C)[c-](C)[c-](C)[c-]1C.[Fe].c1cc2nccc(N3CCCC3)[c-]2c1 (stereo not drawn)	G9a block inconclusive, BAZ2B inh 40µM, HP1b chromo inh 18µM!, PLK1 PBD block inconclusive, JMJD2A Tudor 45µM
CCOc1ccc(N2C(=O)/C(=C/c3ccco3)N(C)C2=S)cc1	G9a block 10µM
COc1cccc(NC(=O)c2ccc3nc(Cc4ccccc4)oc3c2)c1	none (no result: PLK1 PBD block)
CCc1[nH]c(=S)c(C#N)c2c1CCCC2	VDR inh inconclusive, G9a block 3.2µM, HP1b chromo inh inconclusive, PLK1 PBD block 27µM, JMJD2A Tudor 14µM
O=c1[nH]c(=O)n(Cc2ccc(Oc3ccccc3)cc2)cc1Br	G9a block inconclusive (no result: VDR inh, HP1b chromo inh, PLK1 PBD block, JMJD2A Tudor)
CN1CCN(C2Cc3cc(F)ccc3Sc3ccc(Cl)cc32)CC1 (stereo not drawn)	JMJD2A Tudor inconclusive (no result: G9a block, BAZ2B inh)
Cc1ccc(S(=O)(=O)N2CCN(C(=O)c3ccc(COc4ccccc4)o3)CC2)cc1	none
Cc1c(NC(=S)N/N=C/c2ccc(Br)cc2)c(=O)n(-c2ccccc2)n1C	none
C#Cc1ccc([C@H]2C=C(C(=O)Nc3ccccc3)O[C@@H](OCc3ccc(CO)cc3)C2)cc1	none
COC(=O)C1=C(C(=O)OC)C(c2cc(Br)ccc2O)c2sc(=O)[nH]c2S1 (stereo not drawn)	VDR inh inconclusive, G9a block 3.16µM, BAZ2B inh inconclusive, PLK1 PBD block 2.99µM
Cc1ccc(NC(=O)C2CCN(S(=O)(=O)c3ccc4[nH]c(=O)ccc4c3)CC2)cc1C	none (no result: PLK1 PBD block)
Cc1ccccc1C(=O)N1CCC(C(=O)Nc2ccc(S(=O)(=O)N3CCCC3)cc2)CC1	G9a block inconclusive, PLK1 PBD block 12µM
COC(=O)C1=C[C@@H](C(=O)OC)C2C3=C(C(=O)[C@]2(CC(C)C)NC(=O)c2ccccc2)[C@H](C)n2c(=O)n(C)c(=O)n2[C@@H]3C1 (stereo partly drawn)	none (no result: G9a block, BAZ2B inh, PLK1 PBD block)
O=C(Nc1cccc(C(F)(F)F)c1)n1cc(-c2ccccn2)c(N2CCOCC2)n1	none
O=C(C[C@H]1CC[C@H]2[C@@H](COC[C@@H](O)CN2Cc2cc(F)ccc2F)O1)NCc1ccc(Cl)cc1	none (no result: VDR inh, G9a block, BAZ2B inh, HP1b chromo inh, JMJD2A Tudor)
COc1ccc(OC)c(C2C(C(=O)c3ccco3)=C(O)C(=O)N2Cc2cccnc2)c1 (stereo not drawn)	G9a block inconclusive, BAZ2B inh inconclusive
CCN1CCN(c2ccc(S(=O)(=O)N3CCCCC3)cc2NC(=O)COc2ccc(F)cc2Cl)CC1	G9a block inconclusive, BAZ2B inh inconclusive, JMJD2A Tudor inconclusive
CCOC(=O)CSc1n[nH]c(=S)s1	BAZ2B inh inconclusive, HP1b chromo inh inconclusive, PLK1 PBD block 27µM, JMJD2A Tudor inconclusive (no result: G9a block)
CN1CCN(C(c2ccccn2)c2cc(Cl)c3cccnc3c2O)CC1 (stereo not drawn)	VDR inh 50µM, G9a block inconclusive, BAZ2B inh 11µM, HP1b chromo inh 11µM, PLK1 PBD block 9.5µM, JMJD2A Tudor 18µM
N#C/C(=C(/O)COc1ccc(Br)cc1)c1nnc2n1CCCCC2	none
Cc1cccc(OCC(=O)Nc2cccc(OCc3cc(=O)n4cccc(C)c4n3)c2)c1	none (no result: PLK1 PBD block)
Cc1cccc(OCCCN2CCOCC2)c1C	BAZ2B inh inconclusive, HP1b chromo inh inconclusive, JMJD2A Tudor 25.1µM (no result: G9a block)
N#CC1=C(N)NC(=S)C(C(N)=O)C1c1ccc([N+](=O)[O-])cc1 (stereo not drawn)	VDR inh 79.4µM, PLK1 PBD block 26.7µM, JMJD2A Tudor 89.1µM (no result: G9a block)
O=c1[nH]nc(CNc2ccc(O)cc2)c2ccccc12	VDR inh inconclusive, G9a block 11µM, BAZ2B inh inconclusive
Cc1nnc(NC(=O)C2CCN(S(=O)(=O)c3ccc(F)c(F)c3)CC2)o1	JMJD2A Tudor 50µM (no result: G9a block, BAZ2B inh)
CCOCCCn1c(SCC(=O)NC2CCCC2)nc2ccccc2c1=O	VDR inh inconclusive, PLK1 PBD block 27µM, JMJD2A Tudor inconclusive
CCCn1c(N)c(N(CCOC)C(=O)c2ccc([N+](=O)[O-])cc2Cl)c(=O)[nH]c1=O	G9a block 50µM
CS(=O)(=O)NCCCCCCNS(C)(=O)=O	G9a block 50.1µM
Cc1[nH]c2ccccc2c1C(c1ccccn1)N1CCC(C(N)=O)CC1 (stereo not drawn)	VDR inh inconclusive, G9a block 1.6µM, PLK1 PBD block 6.7µM, JMJD2A Tudor inconclusive (no result: BAZ2B inh)
COc1ccc(S(=O)(=O)N2CCCCCC2)cc1	none
Cc1nn(C)cc1-c1csc(N)n1	none
CN(C)C(=N)c1n[nH]nc1SCc1ccccc1	BAZ2B inh 79µM
CNc1nc(-c2ccccn2)nnc1-c1ccccc1	BAZ2B inh 0.89µM, JMJD2A Tudor 5.6µM
CCOC(=O)NCc1cc(-c2nn(C)c(=O)c3ccccc23)ccc1C	G9a block inconclusive
O=C(O)c1ccccc1Nc1ccccc1C(=O)O	G9a block 79µM, JMJD2A Tudor inconclusive
